The source of these data is PubChem BioAssay (EPA / NIEHS).

Activity calls are given as the source filed them. How the source made its calls: active means hit-call score of the fitted dose curve at least 0.9, where 1 is the maximum; inactive means score below 0.9.

Holding throughout (details): mRNA level, 48 h; actives raise or lower the signal
Read-out in experiment [1]: Cyclin D1 (CCND1), CCND1 (gene 595)
As to the kind of experiment: LTEA_HepaRG_CCND1: Life Technologies and Expression Analysis (LTEA) Assay for Cyclin D1 (CCND1) using HepaRG (AID 2283451). In outline: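 Differentiated human HepaRG cells in serum-free induction medium were exposed 48 h to eight half-log concentrations up to 100 uM in 0.5% DMSO; mRNA quantified by TaqMan qRT-PCR, normalized to ACTB, GAPDH, POLR2A, fitted bidirectionally versus DMSO.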

Read-out in experiment [2]: catalase (CAT), CAT (gene 847)
Kind of experiment: LTEA_HepaRG_CAT: Life Technologies and Expression Analysis (LTEA) Assay for catalase (CAT) using HepaRG (AID 2283452). In outline: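 HepaRG cells in serum-free induction medium, 0.5% DMSO vehicle, exposed 48 h in duplicate over 8 half-log concentrations from 100 uM. CAT mRNA measured by qRT-PCR, normalized to ACTB, GAPDH, POLR2A; bidirectional fit versus DMSO.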

Read-out in experiment [3]: flavin-containing dimethylaniline monooxygenases 3 (FMO3), FMO3 (gene 2328)
Kind of experiment: LTEA_HepaRG_FMO3: Life Technologies and Expression Analysis (LTEA) Assay for flavin-containing dimethylaniline monooxygenases 3 (FMO3) using HepaRG (AID 2283453). In outline:
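Differentiated HepaRG cells in serum-free induction medium, exposed 48 h in duplicate to 8 half-log concentrations up to 100 uM in 0.5% DMSO. FMO3 mRNA by qRT-PCR, normalized to ACTB, GAPDH, POLR2A; bidirectional fit vs DMSO.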

Read-out in experiment [4]: Cytochrome P450 (CYP1A1), CYP1A1 (gene 1543)
Kind of experiment: LTEA_HepaRG_CYP1A1: Life Technologies and Expression Analysis (LTEA) Assay for Cytochrome P450 (CYP1A1) using HepaRG (AID 2283454). A digest of the protocol: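 Differentiated HepaRG cells in serum-free induction medium were exposed in duplicate for 48 h to eight half-log concentrations up to 100 uM in 0.5% DMSO. CYP1A1 mRNA was quantified by TaqMan qRT-PCR, normalized to ACTB, GAPDH and POLR2A.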

Read-out in experiment [5]: CFLAR gene, CFLAR (gene 8837)
As to the kind of experiment: LTEA_HepaRG_CFLAR: Life Technologies and Expression Analysis (LTEA) Assay for CFLAR gene using HepaRG (AID 2283455). A digest of the protocol: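 Differentiated HepaRG cells in serum-free induction medium were exposed 48 h in duplicate to eight half-log concentrations up to 100 uM in 0.5% DMSO; mRNA measured by TaqMan qRT-PCR, normalized to ACTB, GAPDH, POLR2A; bidirectional fitting versus DMSO.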

Read-out in experiment [6]: Forkhead box O1 (FOXO1), FOXO1 (gene 2308)
Kind of experiment: LTEA_HepaRG_FOXO1: Life Technologies and Expression Analysis (LTEA) Assay for Forkhead box O1 (FOXO1) using HepaRG (AID 2283456). In outline: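 Differentiated HepaRG cells, in serum-free induction medium with 0.5% DMSO, exposed 48 h in duplicate to 8-point half-log series from 100 uM. FOXO1 mRNA measured by TaqMan qRT-PCR, normalized to ACTB, GAPDH, POLR2A; bidirectional fit versus DMSO.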

Read-out in experiment [7]: Forkhead box O3 (FOXO3), FOXO3 (gene 2309)
Kind of experiment: LTEA_HepaRG_FOXO3: Life Technologies and Expression Analysis (LTEA) Assay for Forkhead box O3 (FOXO3) using HepaRG (AID 2283459). A digest of the protocol: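 Differentiated human HepaRG cells, 48 h post-plating, exposed in duplicate for 48 h in serum-free induction medium; 8-point half-log series from 100 uM in 0.5% DMSO. FOXO3 mRNA by TaqMan qRT-PCR, normalized to ACTB/GAPDH/POLR2A; bidirectional fit versus DMSO.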

Read-out in experiment [8]: ABC Transporter (ABCB1), ABCB1 (gene 5243)
Kind of experiment: LTEA_HepaRG_ABCB1: Life Technologies and Expression Analysis (LTEA) Assay for ABC Transporter (ABCB1) using HepaRG (AID 2283460). In outline: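 HepaRG cells exposed in duplicate for 48 h in serum-free induction medium to eight half-log concentrations up to 100 uM in 0.5% DMSO. ABCB1 mRNA quantified by qRT-PCR, normalised to ACTB, GAPDH and POLR2A; fitted bidirectionally versus DMSO.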

Read-out in experiment [9]: growth arrest and DNA damage 45 (GADD45B), GADD45B (gene 4616)
Kind of experiment: LTEA_HepaRG_GADD45B: Life Technologies and Expression Analysis (LTEA) Assay for growth arrest and DNA damage 45 (GADD45B) using HepaRG (AID 2283461). In outline: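 Differentiated HepaRG cells, plated 48 h then switched to serum-free induction medium, were exposed 48 h in duplicate to eight half-log concentrations from 100 uM in 0.5% DMSO; mRNA quantified by qRT-PCR, normalized to ACTB/GAPDH/POLR2A, bidirectional fit versus DMSO.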

Read-out in experiment [10]: ABC Transporter (ABCC3), ABCC3 (gene 8714)
Kind of experiment: LTEA_HepaRG_ABCC3: Life Technologies and Expression Analysis (LTEA) Assay for ABC Transporter (ABCC3) using HepaRG (AID 2283462). In outline:
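HepaRG cells in serum-free induction medium were exposed for 48 h in duplicate to 8-point half-log concentrations topping at 100 uM in 0.5% DMSO. ABCC3 mRNA was measured by qRT-PCR normalized to ACTB, GAPDH and POLR2A, with bidirectional fitting versus DMSO.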

Read-out in experiment [11]: ABC Transporter (ABCB11), ABCB11 (gene 8647)
As to the kind of experiment: LTEA_HepaRG_ABCB11: Life Technologies and Expression Analysis (LTEA) Assay for ABC Transporter (ABCB11) using HepaRG (AID 2283463). In outline:
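Differentiated human HepaRG cells in serum-free induction medium, dosed in duplicate for 48 h. Eight-point half-log series from 100 uM in 0.5% DMSO; ABCB11 mRNA by qRT-PCR, normalized to ACTB, GAPDH, POLR2A, fitted bidirectionally versus DMSO.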

Read-out in experiment [12]: ABC Transporter (ABCC2), ABCC2 (gene 1244)
Kind of experiment: LTEA_HepaRG_ABCC2: Life Technologies and Expression Analysis (LTEA) Assay for ABC Transporter (ABCC2) using HepaRG (AID 2283464). A digest of the protocol: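 HepaRG cells were plated 48 h, switched to serum-free induction medium, then exposed in duplicate for 48 h to 8 concentrations (top 100 uM, half-log steps, 0.5% DMSO). ABCC2 mRNA was measured by qRT-PCR normalized to ACTB/GAPDH/POLR2A; bidirectional fitting versus DMSO.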

Read-out in experiment [13]: Broad substrate specificity ATP-binding cassette transporter ABCG2 (Homo sapiens) (UniProt Q9UNQ0)
Kind of experiment: LTEA_HepaRG_ABCG2: Life Technologies and Expression Analysis (LTEA) Assay for ABC Transporter (ABCG2) using HepaRG (AID 2283465). A digest of the protocol:
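Differentiated HepaRG cells were exposed for 48 h in serum-free induction medium to 8 half-log concentrations, top 100 uM, in 0.5% DMSO. ABCG2 mRNA was measured by qRT-PCR, normalized to ACTB, GAPDH and POLR2A, with bidirectional fitting versus DMSO.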

Read-out in experiment [14]: ATP-citrate lyase (ACLY), ACLY (gene 47)
Kind of experiment: LTEA_HepaRG_ACLY: Life Technologies and Expression Analysis (LTEA) Assay for ATP-citrate lyase (ACLY) using HepaRG (AID 2283466). A digest of the protocol: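 Differentiated HepaRG cells exposed 48 h in serum-free induction medium to eight half-log concentrations up to 100 uM in 0.5% DMSO, duplicates. Transcript measured by Fluidigm TaqMan qRT-PCR, normalized to ACTB, GAPDH, POLR2A; bidirectional fit versus DMSO.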

Read-out in experiment [15]: Peroxisomal acyl-coenzyme A oxidase 1 (ACOX1) gene, ACOX1 (gene 51)
As to the kind of experiment: LTEA_HepaRG_ACOX1: Life Technologies and Expression Analysis (LTEA) Assay for Peroxisomal acyl-coenzyme A oxidase 1 (ACOX1) gene using HepaRG (AID 2283467). A digest of the protocol: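 HepaRG cells, plated 48 h then switched to serum-free induction medium, were exposed in duplicate for 48 h to 8-point half-log concentrations up to 100 uM in 0.5% DMSO. ACOX1 mRNA was measured by qRT-PCR, normalized to ACTB/GAPDH/POLR2A, and fitted bidirectionally versus DMSO.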

Read-out in experiment [16]: Alkaline Phosphatase, Placental (ALPP) gene, ALPP (gene 250)
As to the kind of experiment: LTEA_HepaRG_ALPP: Life Technologies and Expression Analysis (LTEA) Assay for Alkaline Phosphatase, Placental (ALPP) gene using HepaRG (AID 2283468). In outline:
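Differentiated human HepaRG cells were plated and cultured 48 h, then exposed in duplicate for 48 h in serum-free induction medium to eight half-log concentrations from 100 uM in 0.5% DMSO. ALPP mRNA was measured by TaqMan qRT-PCR, normalized to ACTB, GAPDH, POLR2A.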

Read-out in experiment [17]: Bcl-2 (BAD) gene, BAD (gene 572)
As to the kind of experiment: LTEA_HepaRG_BAD: Life Technologies and Expression Analysis (LTEA) Assay for Bcl-2 (BAD) gene using HepaRG (AID 2283469). A digest of the protocol: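 Differentiated HepaRG cells were exposed in duplicate in 0.5% DMSO for 48 h to eight-point half-log concentrations up to 100 uM. BAD mRNA was measured by Fluidigm TaqMan qRT-PCR, normalized to ACTB, GAPDH and POLR2A, and fitted bidirectionally against DMSO.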

Read-out in experiment [18]: Bcl-2 (BAX) gene, BAX (gene 581)
As to the kind of experiment: LTEA_HepaRG_BAX: Life Technologies and Expression Analysis (LTEA) Assay for Bcl-2 (BAX) gene using HepaRG (AID 2283470). In outline: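 HepaRG (human liver), 48 h exposure, duplicate wells. 8-pt curve, half-log from 100 uM, 0.5% DMSO. BAX transcript by TaqMan qRT-PCR; ACTB/GAPDH/POLR2A normalization; gain or loss vs DMSO baseline.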

Read-out in experiment [19]: growth arrest and DNA damage 45 (GADD45A), GADD45A (gene 1647)
Kind of experiment: LTEA_HepaRG_GADD45A: Life Technologies and Expression Analysis (LTEA) Assay for growth arrest and DNA damage 45 (GADD45A) using HepaRG (AID 2283458). A digest of the protocol: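 Cells plated and cultured 48 h, switched to serum-free induction medium, then dosed for 48 h (100 uM top, half-log dilutions, 0.5% DMSO). RNA was isolated and transcript measured by Fluidigm qRT-PCR.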

Chain of Broad substrate specificity ATP-binding cassette transporter ABCG2 (Homo sapiens) (Q9UNQ0 whole entry, looked up): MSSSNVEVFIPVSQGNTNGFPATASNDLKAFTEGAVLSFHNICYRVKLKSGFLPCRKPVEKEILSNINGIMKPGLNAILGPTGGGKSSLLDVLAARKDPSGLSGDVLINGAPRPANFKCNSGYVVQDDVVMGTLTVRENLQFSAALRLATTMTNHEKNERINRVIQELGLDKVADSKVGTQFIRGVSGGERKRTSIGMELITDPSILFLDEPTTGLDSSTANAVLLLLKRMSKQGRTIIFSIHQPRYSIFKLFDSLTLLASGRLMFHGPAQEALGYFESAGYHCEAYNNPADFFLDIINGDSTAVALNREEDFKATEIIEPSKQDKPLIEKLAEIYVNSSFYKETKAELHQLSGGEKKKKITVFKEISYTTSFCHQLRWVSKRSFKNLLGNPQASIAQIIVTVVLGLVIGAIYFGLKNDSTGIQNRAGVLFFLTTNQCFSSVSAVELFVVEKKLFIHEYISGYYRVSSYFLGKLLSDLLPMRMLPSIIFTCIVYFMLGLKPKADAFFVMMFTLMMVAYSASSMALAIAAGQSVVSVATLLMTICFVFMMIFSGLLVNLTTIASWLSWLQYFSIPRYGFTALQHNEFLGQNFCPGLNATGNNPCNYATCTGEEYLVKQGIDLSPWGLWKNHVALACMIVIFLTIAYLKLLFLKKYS

Regarding `Clc1ccc(C(c2ccc(Cl)cc2)C(Cl)(Cl)Cl)cc1`, the compound was classed as inactive in experiment [1], in experiment [2], in [5], in experiment [6], in experiment [7] and in experiment [9]. Also, the outcome in experiment [10], in experiment [11], in [14], in [15], in [16] and in experiment [17] was inactive. In addition, the result in [18] was inactive. The AC50 in [3] is 88.4 µM (active); in [4], 9.54 µM (active); in experiment [8] it was 50 µM (active); in [12], 4.19 µM (active); in experiment [13], 0.788 µM (active).

Turning to `ClCCOCCCl`, the compound was called inactive in experiment [1], in [2], in experiment [3], in [4], in experiment [5] and in [6]. Moreover, the outcome in [19], in [7], in experiment [10], in experiment [11], in experiment [12] and in experiment [13] was inactive. Moreover, the compound was classed as inactive in experiment [14], in experiment [15], in experiment [16], in experiment [17] and in experiment [18].

`CN(C)C(=O)Nc1ccc(Cl)cc1`: the compound was called inactive in experiment [1], in experiment [2], in [3], in experiment [5], in experiment [6] and in experiment [19]. In addition, the result in [7], in experiment [11], in [12], in experiment [13], in [14] and in experiment [15] was inactive. Besides, the outcome in experiment [16], in experiment [17] and in [18] was inactive. In addition, in experiment [4], the AC50 is 38 µM (active).

Take `CC(C)(C)OOC(=O)c1ccccc1`: the outcome in experiment [1], in experiment [2], in [3], in [5], in [6] and in [7] was inactive. In addition, the compound was called inactive in [8], in experiment [9], in [10], in experiment [11], in [12] and in experiment [13]. In addition, the compound was classed as inactive in experiment [14], in experiment [15], in experiment [16], in [17] and in experiment [18]. Moreover, the AC50 in experiment [4] was 83.2 µM (active).
